G9a block: blocks human histone lysine methyltransferase G9a | G9a H3K9 monomethylation, AlphaScreen, 2 h | 8.8% of 350,000 active | Q96KQ7 | Potency, µM (doses to about 102 µM), for inactives: at the highest dose activity, negative = inhibition, actives largely listed as inhibitors; note: % is set by controls: 0 for no effect and ±100 for the full control effect; nearly all actives have a fitted effect of over 75% in size
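Chemiluminescent proximity detection of H3K9 monomethylation, read after 10 min bead incubation in the dark. Reaction: 20 nM G9a, 500 nM biotin-H3K9 peptide, 20 uM SAM cofactor, 2 h, room temperature, following 15 min enzyme-compound preincubation.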
Sfp inh: blocks B. subtilis Sfp PPTase activity. Q9F4F7. Biochemical Sfp PPTase activity, qHTS. Potency, µM, for inactives: largest response in the series, negative = inhibition, most hits filed as inhibitors. 3.5% of 310,000 active. AID 1490;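 note: the enzyme is Sfp with the accession as filed and its product quenches rhodamine fluorescence; 0% = enzyme reaction without inhibitor and -100% = no enzyme wells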
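Sfp 15 nM + cpd, 15 min RT; start w/ rhodamine-CoA 5 uM, BHQ-2-YbbR 12.5 uM (final); 50 mM Hepes pH 7.6, 10 mM MgCl2, 0.01% NP-40, 0.01% BSA; read 525/598 nm at 0 and 30 min.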
VDR inhibitor: vitamin D3 receptor (human) inhibition | P11473 | VDR-SRC2-3 peptide fluorescence polarization, 2 h | Potency, µM, for inactives: max response, negative = inhibition, hits mostly inhibitors | 0.93% of 400,000 active; note: % is set by controls: 0 for no effect and ±100 for the full control effect
Target sequence (P11473 whole entry, looked up): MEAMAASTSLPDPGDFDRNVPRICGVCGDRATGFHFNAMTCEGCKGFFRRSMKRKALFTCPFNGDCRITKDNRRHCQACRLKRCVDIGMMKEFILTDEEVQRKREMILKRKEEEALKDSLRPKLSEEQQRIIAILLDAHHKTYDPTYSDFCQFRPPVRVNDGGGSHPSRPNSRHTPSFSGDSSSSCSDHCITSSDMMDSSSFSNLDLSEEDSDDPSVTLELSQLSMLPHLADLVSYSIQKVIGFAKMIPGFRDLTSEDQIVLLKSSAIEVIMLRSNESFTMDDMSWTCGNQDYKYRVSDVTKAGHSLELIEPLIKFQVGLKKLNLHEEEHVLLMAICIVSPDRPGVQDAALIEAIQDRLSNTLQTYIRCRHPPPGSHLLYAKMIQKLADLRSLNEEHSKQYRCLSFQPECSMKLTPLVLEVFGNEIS
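FP read-out; VDR + SRC2-3 coactivator peptide; 23 nl compound by pintool; 2 h RT incubation; reagents held at 4 deg C, protected from light.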
GRP78 ERSR act: ER stress response induction in glioma; Potency, µM, for inactives: top-dose activation, usual class: activators; U87-MG GRP78 promoter luciferase reporter, 16 h; 0.02% of 420,000 active; note: series mostly up to about 76 µM; % of control where 0% means no effect; nearly all actives have a fitted effect of over 35% in size
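Stably transfected U87-MG glioma cells carrying a GRP78-based luciferase sensor; 16 h compound incubation. Luminescence end-point read 10 min after Bright-Glo addition at room temperature.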
ALOX12 inh: blocks human arachidonate 12S-lipoxygenase; P18054; purified 12hLO, xylenol orange hydroperoxide absorbance; Potency, µM (doses to about 108 µM), inactives show top-dose activity change, negative = inhibition, most hits filed as inhibitors; 1.1% of 580,000 active; AID 1671190; note: % is set by controls: 0 for no effect and ±100 for the full control effect
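Purified human 12hLO (150 nM final) in 25 mM Hepes, 0.01% Triton X-100, pH 7.0 was preincubated 15 min at room temperature with compound. Then 40 uM arachidonic acid was added, 30 min. Hydroperoxide was read by Fe-XO absorbance ratio 573/405 nm.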
Numbers without * were called inactive; i = inactive; ? = inconclusive; · = no result shown; [ ] = dose if it differs, or a comment. This is one part of a sample in which hits are shown more often than they occur. Calls come from the whole dose curve; as a rule, active = well fitted curve in the direction sought with a large enough effect; inconclusive = small, poorly fitted or top-dose-only effect, or another doubt; inactive = no such curve, though single readings can be large; an effect the other way counts as inactive or inconclusive. Potency is the fitted concentration of half-maximal effect.

SMILES | G9a block | Sfp inh | VDR inhibitor | GRP78 ERSR act | ALOX12 inh
CCCCOC(=O)c1ccc(NC(=S)NC(=O)c2c(Cl)cnn2C)cc1 | -1% | 79µM* | 3% | -2% | -29%
CCCn1c(NC(=S)Nc2ccccc2)nc2ccccc21 | 7% | -10% | -5% | 5% | 22µM*
O=C(CSc1n[nH]c(-c2ccc(Br)cc2)n1)c1cc(F)ccc1F | · | · | · | · | 32µM*
COc1ccc(OCc2cc(C(=O)N(C)Cc3nccn3C)no2)c2ccccc12 | 35µM* | 1% | -13% | -1% | i
O=C(CCCN1C(=O)/C(=C/c2cccs2)SC1=S)Nc1ccc(O)c(C(=O)O)c1 | 45µM* | ? | · | · | ·
CCOc1ccc(-n2c(C)nc3cc(C(=O)NCc4ccc(F)cc4)ccc32)cc1 | · | · | · | · | -2%
O=C(c1cc2ccccc2[nH]1)N1CCc2ccccc2C1 | · | · | · | · | 0%
Cc1cccc(NC2=C/C(=N/S(=O)(=O)c3cccs3)c3ccccc3C2=O)c1 | ? | ? | -18% | 5% | -10%
CN1CCCc2ccccc21 | · | · | · | -4% | ·
O=S(=O)(Nc1ccc(O)c2ccccc12)c1cccs1 | 7.1µM* | ? | ? | -15% | 32µM*
O=c1sc(/C=N/Nc2ccccc2)c(Cl)n1Cc1ccccc1 | 14µM* | 50µM* | -26% | 7% | ?
CSc1nc2ncnc(N)c2[nH]1 | 45µM* | -27% | -4% | -2% | ?
Cn1c(=O)c(=O)n(C)c2cc(N3CCOCC3)c(NS(=O)(=O)c3ccc([N+](=O)[O-])cc3)cc21 | ? | 50µM* | -7% | 0% | ?
CCN(CC)c1ccc(CC(=O)NC(C)Cc2ccccc2)cc1 (stereo not drawn) | -24%[59 µM] | 14% | -5% | -1% | 1%
CCOC(=O)C1=C(C)C(c2ccc(OC)cc2)NC(=O)N1 (stereo not drawn) | 11%[59 µM] | 12% | -4% | -3% | -2%
Cc1ccc(-c2nn(Cc3nc(-c4ccccc4)no3)c(=O)c3ccccc23)cc1 | · | · | · | · | -44%
CCOc1ccc(NC(=O)CSc2nc3ccccc3c(=O)n2CC2CCCO2)cc1 (stereo not drawn) | · | · | · | · | -4%
Cc1cc(Cl)ccc1OCC(=O)OCC(=O)Nc1ccc(Cl)cn1 | · | · | · | -3% | ?
COc1ccc(CN2CC3(CCN(C(=O)Nc4ccc(OC)c(F)c4)CC3)C2=O)cc1 | · | · | · | · | 29%
CCCSc1nn(CCN(C)C)c2nc3sc(C)c(CC)c3c(=O)n12 | · | · | · | · | 6%
C(=C\c1nc(N2CCCCCC2)c2ccccc2n1)/c1ccccc1 | -1% | 28µM* | -15% | 0% | -13%
CC(=O)Nc1c(O)nc(SCC(=O)Nc2c(C)cccc2C)[nH]c1=O | ? | 79µM* | -8% | -4% | -13%
CN1C(=O)/C(=C/c2cn(CC(=O)N3CCCCC3)c3ccccc23)c2ccccc21 | 11µM* | 2% | · | · | ·
O=C(NCc1ccccc1)c1sc(=S)n2c1[nH]c(=O)c1ccccc12 | 28µM* | 8% | -2% | 2% | ?
N/C(COc1ccc(C(=O)O)cc1)=N\O | 50µM* | 1% | -4% | -3% | -11%
SMILES | G9a block | Sfp inh | VDR inhibitor | GRP78 ERSR act | ALOX12 inh
Cc1cc(C)nc(NN2C(=O)/C(=C/c3ccc(O)cc3)SC2=S)n1 | 28µM* | -27% | 10% | 3% | ?
Cc1cc(NCCCN2CCOCC2)n2nc(C)c(-c3ccccc3)c2n1 | -7% | 1% | -1% | -2% | -21%
Cc1nnc(C)c2c(C)n(-c3ccccc3)c(C)c12 | -16% | -4% | 9% | -5% | 0%
COc1ccc(Br)cc1/C=N/OC(C)=O | · | · | · | · | -2%
O=C(COC(=O)c1cc([N+](=O)[O-])ccc1NCCO)Nc1ccc2c(c1)OCO2 | 50µM* | 5% | -8% | -3% | -2%
Cc1ccc2c(c1)S/C(=C/c1ccc[n+](C)c1)N2CCO | 14µM* | -7% | 0% | -5% | 0%
O=C(NC(=S)Nn1cnnc1)c1ccccc1 | -12%[2.33 µM] | · | -15% | -1% | 35µM*
Cc1ccccc1-n1c(-c2ccoc2C)n[nH]c1=S | 2.2µM* | -13% | -10% | -3% | ?
CCN1C(=O)/C(=C2/C(=O)N3c4c(cc(OC(C)=O)cc42)C(C)=CC3(C)C)SC1=S | 2.8µM* | 7% | 4% | -4% | -8%
CC(C)Oc1ccc(CNC(=O)c2ccc3c(c2)N(C)CCS3)cc1 | 56µM* | 5% | -16% | 8% | 37%
Cc1nn(C(C)(C)C)c(OC(=O)C(C)(C)C)c1Sc1ccccc1 | 66%[59 µM] | · | -8% | 0% | -28%
CCOc1ccccc1N1CCN(C(=S)NCc2ccccc2)CC1 | -47% | -3% | 1% | -2% | 12%
O=C(NC(=S)Nc1ccccc1N1CCCC1)c1cccs1 | 16µM* | ? | ? | 12% | -30%
Cc1cc(NC(=O)CCN2C(=O)c3ccccc3C2=O)no1 | -26%[59 µM] | -6% | 1% | 0% | 0%
O=C(CN1CCCC1)Nc1ccc(Br)cc1 | 4.5µM* | 50µM* | -6% | -1% | -35%
CC1CCCC(C)N1C(=C(Cl)Cl)C(=C1SCCS1)[N+](=O)[O-] (stereo not drawn) | 35µM* | 0% | 16% | -3% | -3%
CN(C)CCSc1ccc2c(c1)OCCCO2 | · | · | · | · | -23%
CCN(CC)c1ccc(NC(=O)Cn2cc3c(n2)CCC(C)C3)c(C)c1 (stereo not drawn) | 4.5µM* | -26% | 1% | -2% | 269%
Cc1ccc(-n2nnnc2-c2ccccc2)cc1 | 7% | -6% | -10% | -4% | -12%
O=C1CSc2ccc(C(=O)OCCOc3ccccc3)cc2N1 | · | · | · | · | -5%
CCOc1ccc(NC(=O)/C(C#N)=C\c2ccc(-c3ccc(Cl)cc3)o2)cc1 | -29%[59 µM] | · | 7% | 0% | 0%
c1ccc2c(c1)NCCS2 | 16%[0.501 µM] | 89µM* | -10% | 0% | ?
CC(Oc1ccc(F)cc1)C(=O)Nc1cccc(-c2nn[nH]n2)c1 (stereo not drawn) | 25µM* | 32µM* | ? | -3% | ?
NC(=O)c1ccc(S(=O)(=O)NCCc2ccc(-n3cccn3)cc2)cc1 | · | · | · | · | 24%
